# According to ChEMBL document CHEMBL4513216, “Probing the Open Global Health Chemical Diversity Library for Multistage-Active Starting Points for Next-Generation Antimalarials” (ACS Infect Dis, 2020):
# About 2,700 (4%) of roughly 68,000 compounds showed an effect of 50% or more. For the sample, strong results were picked, then their nearest neighbours and some compounds at random.
# Tested on: Plasmodium berghei
# Assay: Screen against P. berghei liver stage (PbLuc), transformed with Luciferase, at 2uM
# Assay type: functional, HepG2
# Details: tested at 2 uM
row,SMILES,INHIBITION [%]
1,Cn1nccc1CCC(=O)N1CCCC(Cc2cccnc2)C1 (stereo unspecified),-24.85
2,Cn1cc(CN2CCCC(CCc3ccc(F)cc3)C2)cn1 (stereo unspecified),2.3
3,O=C(Cc1c[nH]c2ccccc12)N1CCC(Nc2ccccc2)CC1,-0.6
4,COC(=O)N1CC2(CCNCC2)c2cc(Cl)ccc21,22.71
5,CCn1nc(C)c2nc(C(C)C)nc(NCc3ccccn3)c21,-11.34
6,Cn1cc(C[C@H]2[C@H](O)CCN2Cc2ccncc2)cn1,20.41
7,CC(C)Cn1cc(C(=O)NC2CCS(=O)(=O)C2)c2ccccc2c1=O (stereo unspecified),-70.1
8,CC(=O)N1CC2(CCNCC2)c2cc(Cl)ccc21,62.25
9,CC(C)c1nc(C2CCCN(C(=O)CCn3ccccc3=O)C2)no1 (stereo unspecified),29.59
10,CC(C)N1CC(C(=O)NCc2ccnc(-n3cccn3)c2)CC1=O (stereo unspecified),-47.05
11,CCN(CC)c1ccc(C(=O)N2C[C@H]3CC[C@@H](C2)N(CCOC)C3)cc1,-34.04
12,Cc1ccc(NC(=O)C2CSCN2C(=O)c2ccncc2)c(C)c1 (stereo unspecified),11.95
13,O=c1c2c[nH]c(N3CCCCC3)nc-2cn1-c1ccc2c(c1)OCO2,33.2
14,c1ccc([C@@H]2CN(Cc3ccncc3)C[C@H]2c2cc[nH]n2)cc1,48.22
15,CCN(CC)S(=O)(=O)N1CCCC(c2ncc3c(n2)CCN(C)C3)C1 (stereo unspecified),3.38
16,Cc1noc(CN(C)CC(c2cccs2)N2CCOCC2)n1 (stereo unspecified),28.88
17,O=C(c1ccc2c(c1)CCC2)N1CCCCC1C1OCCO1 (stereo unspecified),-44.52
18,Cc1nn(CC(=O)NCCc2ccncc2)c(=O)n1Cc1ccccc1,53.98
19,Cc1cccc(NC(=O)C2CSCN2C(=O)c2cnccn2)c1C (stereo unspecified),-1.85
20,CN(CCN1CCCCCC1)C(=O)c1c(O)cccc1O,-46.57
21,CN1CCN(C(=O)c2cnsn2)c2ccc(F)cc21,36.24
22,CCN(CC)CCNC(=O)C(C)OCC(F)(F)F (stereo unspecified),-55.73

row,SMILES,INHIBITION [%]
1,Cn1cnc(S(=O)(=O)N2CC3(CCN(CC4CC4)C3)C2)c1,35.84
2,COc1ccc(CCN2CCCC(CN(C)Cc3ccc(C)o3)C2)cc1 (stereo unspecified),54.59
3,CC(O)CNc1ccc(C#N)cc1C(F)(F)F (stereo unspecified),25.48
4,O=C(Cc1c[nH]c2ccccc12)N1CCN(C(=O)c2ccoc2)CC1,54.49
5,COCCSCC(=O)NCc1ccnc(N(C)C)c1,50.61
6,c1csc(CNCC2COCc3c(-c4ccoc4)nnn3C2)n1 (stereo unspecified),-45.9
7,O=C(c1ccco1)N1CC[C@@H]2O[C@H](COCCN3CCCC3)CC[C@@H]21,15.88
8,Cc1ccc(C(=O)N(Cc2ccc(F)cc2F)C2CC2)c(=O)[nH]1,20.76
9,CCc1noc(CN2CCCC(Cn3nc(C)nc3C)C2)n1 (stereo unspecified),21.39
10,CCCc1n[nH]c(C2CN(C(=O)CCn3ccccc3=O)CCO2)n1 (stereo unspecified),60.09
11,O=C(c1cc(C2CC2)[nH]n1)N1CCN(Cc2ccsc2)CC1,44.43
12,CC(=O)NCC1CCC2(CCN(c3ncc(C(C)=O)c(C)n3)CC2)O1 (stereo unspecified),11.37
13,COc1c(C2CCCN2Cc2nc(C3CC3)no2)c(C)nn1C (stereo unspecified),-13.46
14,COc1c(CNC2CCOc3c(Cl)cccc32)c(C)nn1C (stereo unspecified),24.64
15,COc1cccc(NC(=O)N(CCO)Cc2ccsc2)c1,-75.39
16,CCc1nc(C2CCCN2CCCSC)no1 (stereo unspecified),55.92
17,Cc1ccc(S(=O)(=O)NCCOc2ccc3nnc(C)n3n2)s1,17.47
18,CCc1oc(C(=O)NC(C)c2ncn[nH]2)cc1CN1CCCC1 (stereo unspecified),38.24
19,O=C(Nc1ccccc1Oc1cccc(F)c1)NC1CCS(=O)(=O)C1 (stereo unspecified),11.88
20,COC(=O)C(C)Sc1nnnn1C1CCOCC1 (stereo unspecified),-53.55
21,CCCC(=O)N1CCC2(CC1)COC2,54.01
22,Cc1ncc(CNCC(=O)NCC(F)(F)F)n1-c1ccccc1,48.21

row,SMILES,INHIBITION [%]
1,O=C(c1ccc2nncn2c1)N1CCCCC1Cn1cccn1 (stereo unspecified),39.47
2,O=C(Nc1ccc(F)cc1)N(CCC(F)(F)F)C[C@H](O)CO,5
3,CN1CCC2(CC1)CN(C(=O)c1cccc3cccnc13)CCN2C,9.11
4,CCS(=O)(=O)Nc1cnn(Cc2cccc(F)c2)c1,3.58
5,COc1ccc2c(c1)c(C(=O)Nc1nnn[nH]1)cn2C(C)C,-2.44
6,CN1CCCN(C(=O)c2cc(CN(C)CCc3ccccc3)on2)CC1,5.28
7,Nc1ccc(C(=O)N2CCCC(C(=O)CCc3ccccc3)C2)cn1 (stereo unspecified),-62.48
8,CSCC(=O)N1CCOC(c2nc(C(C)(C)C)n[nH]2)C1 (stereo unspecified),-17.77
9,O=C(CSc1ccc(F)cc1F)NS(=O)(=O)c1ccc2c(c1)OCCO2,27.47
10,COC1COC2(CCN(Cc3ccco3)CC2)C1 (stereo unspecified),24.91
11,Cc1nc(CC(=O)N2CCc3nc(-c4cnccn4)nc(O)c3C2)cs1,34.9
12,COCCC(=O)N1CCCC1c1nc(O)cc(C(C)C)n1 (stereo unspecified),-1.69
13,COc1ccc(CNCCn2c(C)nc3ccccc32)cc1O,-92.51
14,Cc1cc(C[C@@H]2COC[C@@H]2NC(=O)CN2CCc3ccccc3C2)on1,54.49
15,O=C(O)c1cnc2c(cnn2C2CCCC2)c1,-9.71
16,CN(C)S(=O)(=O)N1CC[C@]2(C[C@H](OCc3ccccn3)CO2)C1,-51.66
17,CN(Cc1ccon1)C(=O)C1CC(=O)N(Cc2ccncc2)C1 (stereo unspecified),15.96
18,O=C(O)c1c(-c2ccoc2)ncc2c1CCN(C1CCOC1)C2 (stereo unspecified),55.52
19,CNC(=O)CS(=O)(=O)NC1CCC(C)CC1 (stereo unspecified),7.46
20,CCc1nc(CN2CCCC(Cn3nc(C)nc3C)C2)no1 (stereo unspecified),70.27
21,N#Cc1cccc(NC(=O)N(CC(F)F)C2CC2)c1,-73.45
22,COc1ccccc1-c1cc(C(=O)Nc2nc[nH]n2)[nH]n1,19.53

row,SMILES,INHIBITION [%]
1,CCCS(=O)(=O)N1CCN(c2ccnc(N3CCCCC3)n2)CC1,5.38
2,CCC(O)CN1CCN(C(=O)c2ccc(Cn3cccc3)cc2)CC1 (stereo unspecified),-25.46
3,Cc1ncc(CN(C)C(=O)Nc2cccc(N3CCOC3=O)c2)s1,-127.85
4,COc1ccc(CCN2CCCC(CN(C)Cc3[nH]cnc3C)C2)cc1 (stereo unspecified),52.31
5,COc1ccccc1C(=O)N1CC(=O)N(Cc2ccco2)CC(O)C1 (stereo unspecified),-8.2
6,Cc1cc(NC(=O)CN2CCCCC2Cn2nc(C)nc2C)on1 (stereo unspecified),27.5
7,Cc1cn(CC(=O)Nc2cc(C(C)C)nn2C)cn1,5.93
8,CC(C)(C)C(=O)N1CCN(Cn2nccc2-c2cccnc2)CC1,53
9,CC(C(=O)NCc1ccnc(N2CCOCC2)c1)n1cccn1 (stereo unspecified),-7.02
10,Cc1ccc(OC2(C(=O)NC(C)Cc3ccsc3)CCNCC2)cc1 (stereo unspecified),26.35
11,CC[S+](CC)[c-]1c(=O)[nH]c(=O)n(CCc2ccc(F)cc2)c1=O,9.31
12,CCN1CC(CN(C)c2cc(C)nc(N)n2)Oc2ccccc21 (stereo unspecified),-10.39
13,CN(C)C(=O)N1CCN(CCn2nc3ccccn3c2=O)CC1,50.32
14,CC(C)c1nc(C2CCCN(C(=O)c3ccc4[nH]cnc4c3)C2)no1 (stereo unspecified),33.91
15,Cc1ncc(CN(Cc2ccccn2)Cc2ccccc2Cl)n1C,-6.19
16,Cc1nc2c(C)cccc2cc1C(=O)N1CCC2(CC1)NCCNC2=O,71.07
17,CCOc1cc(C(=O)N2CCCC(c3noc(C)n3)C2)ccn1 (stereo unspecified),-29.94
18,CCCc1n[nH]c(C2CN(CCCS(C)(=O)=O)CCO2)n1 (stereo unspecified),2.1
19,CC(C(=O)NCc1ccnc(N2CCN(C)CC2)c1)n1cccn1 (stereo unspecified),53.12
20,CN(CCc1ccccn1)C(=O)c1cccs1,24.64
21,COc1ccc(CN2CCN(CC3CC3)[C@@H]3CS(=O)(=O)C[C@@H]32)cc1O,7.93
22,COc1ccc(OCc2cc(C(=O)N3CCOCC3)n[nH]2)c(Cl)c1,15.05

row,SMILES,INHIBITION [%]
1,CN(C)Cc1ccc(C2CCCCN2C(=O)c2ncccc2O)cc1 (stereo unspecified),56.16
2,O=C(C1CCC1)N1CCC2(CC1)OCCO2,11.87
3,CN(CCc1ccccc1)Cc1cc(C(=O)N2CCN(C)C(=O)C2)no1,-64.43
4,Fc1ccc(C2CN(CCc3ccncc3)CCO2)cc1 (stereo unspecified),13.26
5,c1ccc(CCN2CCN(c3ccc4nncn4n3)CC2)nc1,-59.79
6,O=C(C1CCC1)N1CCCC1c1nnc2n1CCCCC2 (stereo unspecified),41.56
7,CCC(O)Cn1nc(CCSC)nc1-c1ccc2[nH]ccc2c1 (stereo unspecified),20.45
8,COC1CCN(C(=O)c2csc(-c3ccccc3F)n2)CC1,10.91
9,Cc1nc2ccccc2n1CCNCc1cccc(O)c1,54.47
10,CC1CN(C(=O)Nc2cc(C(F)(F)F)c[nH]c2=O)CC(C)(C)O1 (stereo unspecified),51.31
11,CC1CN(C)c2ccccc2CN1C(=O)c1cc(C#N)cn1C (stereo unspecified),3.49
12,COCC(=O)N1CCn2c(COc3cccnc3)cnc2C1C (stereo unspecified),-28.81
13,Cc1nnc(N2CCOC(C)(C(=O)NC3CCCC3)C2)c2ccccc12 (stereo unspecified),51.88
14,CC(=O)c1cc(C(=O)NC2(c3ccccc3)CCC2)n(C)c1,10.43
15,CCNC(=O)[C@@H]1C[C@@H](NC(=O)c2ccsc2)CN1CCCSC,68.61
16,Nc1ncc(C(=O)N2CCCC(N)CC2)c(-c2ccccc2)n1 (stereo unspecified),50.91
17,CCNC(=O)[C@@H]1C[C@H](NC(=O)Cn2ccnc2)CN1Cc1ccsc1,-35.46
18,Cc1nccn1CCC1CCCCN1Cc1cnc(N(C)C)nc1 (stereo unspecified),-4.51
